SMILES strings stand for the structures. Where “and” joins values, the source holds several entries; their conditions need not be identical. Equal entries are not always repeated. Out of some 220,000 compounds screened, about 530 (0.24%) were called active. Shown is part of a subset that was picked to be rich in actives. Entries with a potency or affinity are not part of this list. A number with no mark means an inactive call. No stated cut-off is given here; in the data, active means inhibition above about 13%; inconclusive means no clear call, values can overlap the other calls; inactive means below that.

For the test, the target named is Bifunctional protein GlmU (Mycobacterium tuberculosis (strain ATCC 25618 / H37Rv)) (UniProt P9WMN3). The experiment in a line: inhibition of mycobacterial GlmU enzyme – biochemical, glucosamine-1-phosphate acetyltransferase (AID 1376).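 Further: 0% = complete reaction with vehicle and 100% = reaction without substrate.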 Conditions: M. tuberculosis GlmU acetyltransferase enzyme assay; stronger effect = higher value;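 tested at 30 µM in the primary screen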.
Chain of Bifunctional protein GlmU (Mycobacterium tuberculosis (strain ATCC 25618 / H37Rv)) (P9WMN3 whole entry, looked up): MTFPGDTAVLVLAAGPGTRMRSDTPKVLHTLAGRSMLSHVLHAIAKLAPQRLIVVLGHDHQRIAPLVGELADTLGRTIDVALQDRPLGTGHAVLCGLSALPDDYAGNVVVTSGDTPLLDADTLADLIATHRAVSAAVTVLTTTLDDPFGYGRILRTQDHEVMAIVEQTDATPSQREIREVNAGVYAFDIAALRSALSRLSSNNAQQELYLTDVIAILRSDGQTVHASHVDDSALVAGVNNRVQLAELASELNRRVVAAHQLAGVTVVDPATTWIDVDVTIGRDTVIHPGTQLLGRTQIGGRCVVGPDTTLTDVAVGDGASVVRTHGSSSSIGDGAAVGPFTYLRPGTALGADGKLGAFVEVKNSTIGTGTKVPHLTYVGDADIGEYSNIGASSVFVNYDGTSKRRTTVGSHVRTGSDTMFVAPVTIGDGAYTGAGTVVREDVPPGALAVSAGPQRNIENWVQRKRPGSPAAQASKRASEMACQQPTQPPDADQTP
The inhibition is the change of the read-out against control, counted positive when it falls. Turning to `O=C1NC(=S)S/C1=C/c1ccc(N2CCOCC2)o1`, the inhibition is 11.4%.
Then `C/C=C(\C)C(=O)Nc1cccc(C2=NOC3(C2)C[C@H](C(N)=O)N(C(=O)C(c2ccccc2)c2ccccc2)C3)c1` (stereo partly drawn), with 4.35%.
Then `COC(=O)CN(c1nc(C)c(Cl)c(OC)n1)S(=O)(=O)c1ccc(C)cc1`, with 25.4% (active).
Consider `Clc1ccc(CSc2nnc(Cn3cnc4ccccc43)o2)cc1`, for which the inhibition was 15% (active).
As for `CCS(=O)(=O)c1ccc(O)c(NC(=O)/C=C/c2ccc(Cl)cc2)c1`, the inhibition was 0.22%.
As for `CCOC(=O)C1=C(C)N=C2SC(C)C(=O)N2C1c1ccc(OCC)c(OCC)c1` (stereo not drawn), the inhibition was 14.7% (active).
The value for `CCOC(=O)C1Nc2c(F)cc(C)cc2C2C=CCC12` (stereo not drawn) was 3.49%; that for `Cc1ccc(C(=O)O)cc1-c1ccc(C=C2C(=O)c3ccccc3C2=O)o1` was 11.7%; that for `Cc1cc(C)n2c(SCCN3C(=O)c4ccccc4C3=O)nnc2n1` was 0.6%.
`CCOc1ccc(Cc2n[nH]c(=S)n2N)cc1`: the inhibition is 1.55%.
For the compound `COc1ccc(Nc2ccc(Cl)cc2)c(C(=O)O)c1`, the inhibition is 11.1%.
Turning to `Cc1ccc(C2=CC(C)(c3ccc(C)cc3)Nc3nc(C(F)(F)F)nn32)cc1` (stereo not drawn), the inhibition was -1.89%.
`Cc1ccc2c(C(=O)CN3CCN(c4ccccc4)CC3)c(C)[nH]c2c1`: the inhibition was 14.3% (active).
In the case of `CCN(C(=O)c1nn(-c2ccc(OC)cc2)c(=O)c2c1c1ccccc1n2C)c1ccc(OC)cc1`, the inhibition was -3.7%.
As for `O=c1c(C(c2ccc(Cl)cc2)c2c(O)nc3n(c2=O)CCS3)c(O)nc2n1CCS2`, the inhibition is 9.88%.
Turning to `CN(C)c1nc(OCCNC(=O)Nc2ccccc2)nc(N2CCCCC2)n1`, the inhibition is 1.41%.
The value for `COc1ccc(/C=N/NC(=O)CCN2CCCCC2c2cccnc2)cc1Cn1cc([N+](=O)[O-])cn1` (stereo not drawn) was 12.8% (active); that for `Cc1ccc(S(=O)(=O)c2c(C)cc(C)nc2Cl)c(C)c1` was 1.23%.
Regarding `COc1ccc(/C=N/NC(=O)CCC(=O)Nc2ccccc2)cc1OC`, the inhibition was -0.28%.
For the compound `Cc1cc(C)n(-c2ccc(C(=O)OCC(=O)Nc3ccc(S(=O)(=O)N4CCCCC4)cc3)cc2)n1`, the inhibition is 0.24%.
As to `Cc1cc(/C=N/NC(=O)c2cccc(F)c2)c(C)n1-c1ccccc1`, the inhibition is 0.73%.
Turning to `COc1ccccc1CCc1nnc(CCC(=O)NC(C)Cc2ccsc2)o1` (stereo not drawn), the inhibition was 1.67%.
The value for `O=C(O)c1ccc2c(c1Sc1ccccc1)C(=O)c1ccccc1C2=O` was 7.96%; that for `O=C(CN1C(=O)NC2(CCCC2)C1=O)Nc1cccc(-c2nnc3n2CCCCC3)c1` was -0.57%; that for `O=C1CC2(CCCCC2)Oc2ccc(Cl)cc21` was -3.86%.
For `Cc1nc2ccccc2c(=O)n1NC(=O)Cc1ccc([N+](=O)[O-])cc1`, the inhibition is -0.18%.
For the compound `CCCCCNC(=O)c1ccc2c(=O)[nH]c3c(C(=O)NCC4CCCO4)sc(=S)n3c2c1` (stereo not drawn), the inhibition is -1.14% and 8.81%.
Consider `O=c1oc2cc(O)c(Cl)cc2c2ccccc12`, for which the inhibition was 2.71%.
As for `CC(C)(C)N1CC(C(=O)O)CC1=O` (stereo not drawn), the inhibition is 6.47%.
`C(=N/N1CCN(c2ccccc2)CC1)/c1ccncc1`: the inhibition was -0.53%.
For the compound `O=S1(=O)CCN(Cc2cccc(Cl)c2)CC1`, the inhibition was -7.45%.
With `O=C1NC(=O)/C(=C\c2ccc(O)cc2O)S1`, the inhibition was 12.9% (active).
Then `Cc1ccc(C(=O)N/N=C\c2ccc(-c3ccc(Cl)c(Cl)c3)o2)cn1`, with -1.63%.
With `O=Cc1s/c(=N\S(=O)(=O)c2ccccc2)n(CCCCl)c1Cl`, the inhibition is 14% (active).
Regarding `COc1ccc(C2CC(c3ccccc3)=NN2C(=O)c2cccs2)cc1` (stereo not drawn), the inhibition is 0.55%.
Consider `Cc1cc2nc(-c3ccc(SCc4ccc(C(=O)O)cc4)nc3)[nH]c2cc1C`, for which the inhibition is 13.2% (active).
As to `CC(=O)c1c(C)[nH]c(C(=O)COC(=O)CCCOc2ccccc2)c1C`, the inhibition was 7.27%.
The value for `C/C(=N/NS(=O)(=O)c1ccc(C)cc1)[C@H]1C[C@@H]1c1ccccc1` was 1.42%; that for `Nc1ccccc1NC1=CC(=O)CC(c2ccccc2)C1` (stereo not drawn) was 2.07%; that for `O=C(O)c1ccc(/C=C/c2nc3sc4c(c3c(=O)[nH]2)CCC4)cc1` was 2.03%.
As for `Clc1cccc(/C=N/Nc2nc(Cl)nc3ccccc23)c1`, the inhibition was -3.16%.
Consider `CCN(c1ccc(NS(=O)(=O)c2cc(Cl)ccc2Cl)cc1)C(C)C`, for which the inhibition is -7.63%.
Turning to `CC(=O)Oc1cccc(N2C(=O)c3ccccc3C2=O)c1`, the inhibition was -6.78%.
For `O=C(CSc1nnnn1-c1ccc(O)cc1)c1cc2ccccc2o1`, the inhibition was -1.55%.
Consider `CC(C)OC(=O)CSc1nc(N)c(C#N)c(-c2ccco2)c1C#N`, for which the inhibition was -3.1%.
Turning to `Cc1cccc(-c2nc3c(c(SCC(=O)N(C)C)n2)CCCC3)c1`, the inhibition was -3.93%.
As for `Cc1ccccc1-n1c(SCC(=O)N2CCC(C(=O)O)CC2)nnc1-c1ccncc1`, the inhibition is 1.39%.
`COc1ccccc1C(=O)NCc1n[nH]c(=S)n1Cc1ccccc1`: the inhibition is 0.36%.
For `O=C(Nc1ccc(Cl)cc1C(=O)O)c1ccc2c(c1)C(=O)N(Cc1ccco1)C2=O`, the inhibition was 13.9% (active).
Turning to `Nc1nc(CN2CCN(C(c3ccccc3)c3ccccc3)CC2)nc(Nc2ccccc2)n1`, the inhibition is -2.82%.
`CC1CCN(c2nnc(-c3ccccc3)c3ccccc23)CC1`: the inhibition was 0.97%.
On to `COc1ccc2cc(-c3[nH]ncc3CN3CCCCO3)ccc2c1`, for which the inhibition is -2.52%.
In the case of `Cc1oc2c(C)c(O)ccc2c(=O)c1-c1cnn(-c2ccccc2)c1`, the inhibition is -1.79%.
As for `COc1ccc(OC)c2c1C(=O)C(Cl)=C(Cl)C2=O`, the inhibition is 15.7% (active).
The value for `Cn1c(SCC(N)=O)nnc1C1CCN(C(=O)NCc2ccccc2)CC1` was 2.81%.
Regarding `Cc1ccc(N2CCN(C(=O)Nc3cccc([N+](=O)[O-])c3)CC2C)cc1` (stereo not drawn), the inhibition is 5.55%.
`CCn1ncc(NC(=S)Nc2ccc3c(c2)OCO3)c1C(N)=O`: the inhibition was -0.08%.
For `COc1cccc(C2C3=C(Nc4[nH]n(-c5ccccc5)c(=O)c42)c2ccccc2C3=O)c1` (stereo not drawn), the inhibition is -1.89%.
Turning to `COc1ccc2ccccc2c1C1CC(=O)N2CN(C3CCCCC3)CSC2=C1C#N` (stereo not drawn), the inhibition is 7.17%.
On to `CCn1c2ccccc2c2cc(/C=N/n3cn[nH]c3=S)ccc21`, for which the inhibition was 13% (active).
For the compound `CCCC(=O)NNc1cc(=O)c2c(=O)n(C)c(=O)n(C)c2[nH]1`, the inhibition was -0.71%.
Regarding `COc1ccc(NC(=O)N2CCCC2C(=O)NCc2ccc(C)cc2)cc1` (stereo not drawn), the inhibition was 1.15%.
As for `Cn1c(SCC(=O)N/N=C/C=C\c2ccco2)nc2ccccc21`, the inhibition is -4.83%.

These data come from PubChem BioAssay AID1376 (SRMLSC, 2008).
